SMILES strings stand for the structures. About 64,000 (15%) of roughly 420,000 compounds were called active. Roughly 27% stayed inconclusive and do not appear here. The call rests on the fitted dose curve; in most records, active means well fitted inhibition curve with a large enough effect; inconclusive means small, poorly fitted or top-dose-only effect; inactive means flat fitted curve, though single readings scatter. The list is a sample of the results. A call without a number means that no potency is given here.
Potency means the concentration at half of the fitted maximal effect.

The assay is described as follows: qHTS for Inhibitors of human tyrosyl-DNA phosphodiesterase 1 (TDP1): qHTS in cells in absence of CPT. Further: nearly all actives have a fitted effect of over 55% in size. The note with it: DT40 Tdp1-/- hTDP1 cells, no CPT, ATP luminescence, 48 h; activity change, negative = growth inhibition: at 46.2 µM (top of the series). The method in brief:
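Growth kinetics read by CellTiter-Glo luminescence after ≥48 hr at 37 °C. Cells: DT40 Tdp1-/- stably carrying human TDP1, 400 per well, compound exposure in the absence of CPT (DMSO vehicle).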
In general terms: Quantitative high-throughput screening tests each substance at several concentrations.
As for `COC(=O)C1=C(O)/C(=C/c2ccc(OCC(=O)Nc3ccccc3)cc2)N=C1C`, the Potency result was “inactive”. For `CC(C)(C)n1nnnc1C(c1ccc(F)cc1)N1CCN(Cc2ccc3c(c2)OCO3)CC1` (stereo not given), the Potency result is “inactive”. Consider `Cc1cc(Cl)ccc1C(=O)C1CCCN(C(=O)c2ccc3c(c2)OCO3)C1` (stereo not given), for which the Potency is 8.2 µM (active). For `Cc1ccc(C)c(SCc2nc3sc(C(=O)O)c(C)c3c(=O)[nH]2)c1`, the Potency result was “inactive”. For the compound `O=C(Nc1ncccc1O)c1ccc(S(=O)(=O)N2CCCC2)cc1`, the Potency was 18.4 µM (active). Take `O=C(c1cc2ccccc2s1)N1CCN(c2ccccn2)CC1`: the Potency result was “inactive”. `C=CC(COCc1ccccc1)N(Cc1ccccc1)S(=O)(=O)c1ccccc1Br` (stereo not given): the Potency was 16.4 µM (active). Turning to `Cc1c(C(=O)NCC2CCCN(C)C2)cnn1-c1nccc(-c2ccco2)n1` (stereo not given), the Potency entry is “inactive”. To `COc1ccc(C(=O)OCC(=O)NCCCc2ccccc2)cc1OC` belongs “inactive”; to `Cc1cc(N2C(=O)C(=O)/C(=C(/O)c3ccccc3)C2c2cccc(Br)c2)no1` (stereo not given), “inactive”.

For the compound `CCN(CC(=O)NCc1cccs1)C(=O)c1cccc(S(=O)(=O)Nc2ccccc2OC)c1`, the Potency result was “inactive”.

On to `N#Cc1cccc(NC(=O)CN2CCCCCC2)c1`, for which the Potency entry was “inactive”. On to `O=C(Cn1nc(CNc2ccc(Cl)cc2)[n+]2c1CCCCC2)c1ccc(Cl)cc1`, for which the Potency is 23.1 µM (active).

`O=C(NCc1ccc2c(c1)OCO2)c1c(-c2ccsc2)sc2ccccc12`: the Potency is 14.6 µM (active). With `CCCSc1nc2c(c(=O)[nH]c(=O)n2C)n1CCc1ccccc1`, the Potency result is “inactive”. To `COc1ccccc1CN1CCC(CNC(=O)c2cnn(-c3ccccc3Cl)c2C2CCN(C(=O)OC(C)(C)C)CC2)CC1` belongs 8.2 µM (active); to `Cc1ccc(NC(=O)CSc2nnc(CNC(=O)c3ccccc3F)o2)cc1`, “inactive”. Turning to `COc1cc2nc(N3CCCN(C)CC3)nc(NC3CC3)c2cc1OC`, the Potency was 10 µM (active).

For the compound `Cc1cc(C)cc(OCC(=O)OCC(=O)NC2CCCC2)c1`, the Potency entry is “inactive”. With `O=C(C1CC(=O)N(c2ccc(Br)cc2)C1)N1CCCC1` (stereo not given), the Potency entry was “inactive”.

As to `O=C1CCNCCN1[C@H](CO)Cc1ccccc1`, the Potency entry was “inactive”. Turning to `Cc1ccc(C)c(N2CCN(S(=O)(=O)c3ccc4c(c3)oc(=O)n4C)CC2)c1`, the Potency result is “inactive”. As to `COc1ccc(NC(=O)c2cc(=O)[nH]c3ccccc23)cc1S(=O)(=O)N1CCOCC1`, the Potency entry was “inactive”. Turning to `CCOc1ccc(CCN2C(=O)c3cccnc3C2=O)cc1OCC`, the Potency result was “inactive”. `O=C(Nc1nc2ccc(S(=O)(=O)N3CCCC3)cc2s1)C1CCCO1` (stereo not given): the Potency entry was “inactive”.

Regarding `O=C(CN1CCN(c2ccccn2)CC1)NCc1cccs1`, the Potency entry is “inactive”. For the compound `COc1ccc(Nc2ncnc3ccc(Br)cc23)c(OC)c1`, the Potency entry was “inactive”. Turning to `CC(C)CCNC(=O)Cn1c(=O)oc2cc(S(=O)(=O)N3CC(C)CC(C)C3)ccc21` (stereo not given), the Potency was 16.4 µM (active). Take `CCOC(=O)C1(Cc2ccc(Cl)cc2)CCN(C(=O)C2=NNC(=O)CC2)CC1`: the Potency entry was “inactive”. On to `CCN(CC(=O)Nc1c(F)cccc1F)C(=O)CN1c2cccc3cccc(c23)S1(=O)=O`, for which the Potency entry was “inactive”.

For `Cc1ccc(C2SCC(=O)N2c2ccccc2)cc1` (stereo not given), the Potency entry was “inactive”.

Turning to `Cc1ccccc1OCC(=O)Nc1ccc(N2CCN(C(=O)C(C)C)CC2)c(Cl)c1`, the Potency was 6.51 µM (active). For `CC(N)C12CC3CC(CC(O)(C3)C1)C2` (stereo not given), the Potency result was “inactive”. With `O=C(O)c1ccn(COc2ccc(Br)cc2)n1`, the Potency entry was “inactive”. With `Cc1ccc(C(=O)NN(CCC#N)C2=NS(=O)(=O)c3ccccc32)cc1` the entry was “inactive”; with `Cc1c(NC(=O)CCCOc2ccccc2)cccc1[N+](=O)[O-]`, “inactive”. Turning to `O=C(CN1CCOCC1)Nc1ccc(NC(=O)CN2CCOCC2)c(Cl)c1`, the Potency entry was “inactive”.

Consider `O=C(NCc1cn2ccsc2n1)Nc1cccc(Cl)c1`, for which the Potency entry was “inactive”.

For the compound `Cc1cc(C(=O)NC2CCN(Cc3ccccc3)CC2)n[nH]1`, the Potency result was “inactive”. With `COc1ccccc1NC(=O)CC(NCCN(C)C)C(=O)O` (stereo not given) the entry was “inactive”; with `Cc1ccccc1CN1C(=O)CSCC1(C)C(=O)Nc1c(C)cccc1C` (stereo not given), “inactive”.

Take `Cc1cc(NC(=O)CSc2nnc(-c3ccco3)n2N)no1`: the Potency entry is “inactive”. To `COc1ccc(S(=O)(=O)N2CCOCC2)cc1NC(=O)Cc1coc2cc(C)ccc12` belongs “inactive”; to `CCOC(=O)c1ccc(NC(=O)c2c(NCc3cccc(OC)c3)sc3c2CCC3)cc1`, 11.6 µM (active). `Cc1ccc(NC(=S)NC2CCCC2)cc1`: the Potency result was “inactive”. Turning to `COc1ccc(C=C2CCC3C(CCCC34OCCO4)C2=O)cc1` (stereo not given), the Potency is 23.1 µM (active). `CCc1cccc2c3c([nH]c12)C(CC)(CC(=O)O)OCC3` (stereo not given): the Potency entry is “inactive”. For the compound `CCCS(=O)(=O)NC(=O)C1(C)CCCN(C(=O)c2cc(C)on2)C1` (stereo not given), the Potency entry is “inactive”. As for `Cc1ccc(-n2nnnc2CNC(=O)c2ccccc2C)cc1C`, the Potency result was “inactive”. For the compound `ClC/C=C/C[n+]1ccccc1Cl`, the Potency result is “inactive”. With `CCCCNC(=O)C1(c2ccc(OC)cc2)CCOCC1` the entry was “inactive”; with `COc1ccc(CNC(=O)C2CCCC2)cc1`, “inactive”. Take `Cc1c(NC(=O)Nc2cccc([N+](=O)[O-])c2)c(=O)n(-c2ccccc2)n1C`: the Potency result was “inactive”.

Turning to `C[C@H]1COC(=O)[C@H](CC(=O)OC(C)(C)C)C/C=C\C[C@@H](CC(=O)N[C@H](CO)Cc2ccccc2)C(=O)N1`, the Potency was 14.6 µM (active). With `COc1ccc(NC(=O)CCNC(=O)Cn2ccc3ccccc3c2=O)c(OC)c1`, the Potency entry is “inactive”. With `O=[N+]([O-])c1ccc(NS(=O)(=O)c2ccccc2)c(Cl)c1`, the Potency was 20.6 µM (active). On to `CN(c1ccccc1)S(=O)(=O)c1ccc2[nH]c(=O)[nH]c2c1`, for which the Potency entry was “inactive”. On to `CCCCC(=O)N1CC2(C)CN(C(=O)CCCC)CC(C)(C1)C2=O`, for which the Potency entry is “inactive”. Take `CCC(=O)NCCc1nc2ccccc2n1CC`: the Potency entry is “inactive”. In the case of `CCOC(=O)N1CCN(C(=O)CSc2nc(C)nc3c2c(=O)n(C)c(=O)n3C)CC1`, the Potency entry was “inactive”. With `O=C(Nc1ccccc1C(=O)O)c1ccc(N2C(=O)C3CC=CCC3C2=O)cc1` (stereo not given), the Potency result was “inactive”. Regarding `Cc1ccc(-c2c(C)n([O-])c3c([n+]2=O)CCC3)cc1`, the Potency result was “inactive”. `C[N+]1(CCNC(=O)/C=N/O)CCCCC1`: the Potency entry is “inactive”.

For `COc1ccc(S(=O)(=O)N2CCC(C(=O)N3CCOCC3)CC2)cc1OC`, the Potency entry is “inactive”. `Cc1ccc2c(c1)N(CC(=O)NCCc1ccc(Cl)cc1)C(=O)c1cccnc1O2`: the Potency was 1.16 µM (active).

Take `CCC(C)[C@H](NC(=O)N1c2ccccc2NC(=O)[C@@H]1C(C)C)C(=O)N[C@@H](Cc1ccccc1)C(=O)O` (stereo not given in full): the Potency entry is “inactive”. Regarding `CCN1CCN(Cc2nc3c(c(=O)n(C)c(=O)n3C)n2CC(=O)c2ccccc2)CC1`, the Potency entry is “inactive”. For the compound `CCOc1ccccc1N(CC(=O)NC1CCCCC1)C(=O)CCCC(=O)Nc1ccccn1`, the Potency entry is “inactive”. To `CN1CCC[C@@H]1CCO[C@](C)(c1ccccc1)c1ccc(Cl)cc1` belongs 26.6 µM (active). With `CC(=O)Nc1ccc(S(=O)(=O)Nc2nccc(/C=C/c3ccccc3F)n2)cc1` the entry was “inactive”; with `CCN(C(=O)CSc1nnc2ccccn12)C1CCS(=O)(=O)C1` (stereo not given), “inactive”. `CCc1cccc(NC(=S)N(CCN(C)C)C2CCN(C(C)C)CC2)c1`: the Potency entry was “inactive”. Consider `COCCNC(=O)c1cc2c(Br)ccc(Br)c2nc1N`, for which the Potency entry is “inactive”. `C(=Nc1ccc(/C=C/c2ccnc3ccccc23)cc1)Nc1ccc(/C=C/c2ccnc3ccccc23)cc1`: the Potency was 8.91 µM (active). For `CCn1ncc(C2=NOC(C(=O)N3CCN(c4ccccc4)CC3)C2)c1C` (stereo not given), the Potency entry was “inactive”. In the case of `CCCCc1nn2c(=O)cc(COC(=O)c3ccccc3NC(=O)C(C)(C)C)nc2s1`, the Potency entry is “inactive”.

`O=C(Nc1ccn(Cc2ccccc2)n1)c1cccc(F)c1`: the Potency entry was “inactive”. For `CCOc1ccc(OCC)c(NS(=O)(=O)c2ccc3[nH]c(=O)ccc3c2)c1`, the Potency result was “inactive”. For the compound `COc1ccc(OC)c(S(=O)(=O)NCCC(C)C)c1`, the Potency result is “inactive”. As to `O=C(c1ccccc1)c1cccn1CC(=O)N1CCN(c2ccc(F)cc2)CC1`, the Potency result was “inactive”. Consider `CC(=O)Nc1ccc(-c2csc(NC(=O)Nc3ccccc3)n2)cc1`, for which the Potency is 1.16 µM (active). With `CC1CCN(S(=O)(=O)c2nnc(NC(=O)COc3ccccc3F)s2)CC1` the entry was “inactive”; with `S=c1[nH]nc2c3c4c(sc3ncn12)CCCC4`, “inactive”; with `O=C(CCC(=O)N1CCN(S(=O)(=O)c2ccccc2)CC1)NC1CCCc2ccccc21` (stereo not given), “inactive”.

For `CCOC(=O)Cc1csc(NC(=O)CSc2ccc(Br)cc2)n1`, the Potency was 16.4 µM (active). To `Cc1cc(OC(C)C(=O)Nc2sc3c(c2C(N)=O)CCCC3)ccc1Cl` (stereo not given) belongs “inactive”. To `Cc1cc(Nc2ccccc2)nc(N)n1` belongs “inactive”; to `Cc1ccc2[nH]c(=O)c(CN(C)S(=O)(=O)c3cccc4nonc34)cc2c1`, “inactive”; to `CCN(CC)S(=O)(=O)c1cc(C(=O)Nc2ccccn2)ccc1C`, “inactive”. Regarding `COc1ccc(S(=O)(=O)N2CCN(c3ccc(F)cc3)CC2)cc1-c1noc(C)n1`, the Potency result was “inactive”. As for `Nc1scc[n+]1Cc1cccc2cccnc12`, the Potency result is “inactive”.

Turning to `CCc1cccc2c(=O)c(C(=O)NCCCOC)c[nH]c12`, the Potency result was “inactive”. In the case of `CC1CCCC(NC(=O)c2cc(-c3ccncc3)nc3ccccc23)C1C` (stereo not given), the Potency was 23.1 µM (active). Take `Cc1nc(N2CCN(c3ccccn3)CC2)c2c(C)c(C(=O)Nc3ccc(F)cc3)sc2n1`: the Potency is 20.6 µM (active). With `COc1ccccc1OCCCCCCN1CCN(C)CC1` the entry was “inactive”. For `O=C(Cn1nnc(-c2ccc3c(c2)OCO3)n1)NCc1ccco1`, the Potency result is “inactive”. Regarding `O=[N+]([O-])c1ccccc1SNc1ccccn1`, the Potency was 16.4 µM (active). With `CC1(C)S[C@@H]2[C@H](NC(=O)COc3ccccc3)C(=O)N2C1C(=O)OCc1ccccc1` (stereo not given in full), the Potency result was “inactive”.

Consider `COc1ccc(-c2noc(CSc3ccc(C)cc3)n2)cc1`, for which the Potency entry was “inactive”. With `COc1ccc(C)cc1S(=O)(=O)NC1CCCCC1`, the Potency result was “inactive”. As for `CCOC(=O)c1cc2c(ccn2C)n1CC(=O)N1CCC(C)CC1`, the Potency result is “inactive”. Regarding `Cc1ccc(CN2C(=O)CCC2C(=O)NCCCN2CCCCC2C)cc1` (stereo not given), the Potency entry is “inactive”. On to `CC(=O)Nc1cc(C(=O)N2CCc3c(Cl)cccc3C2)cc2ncn(CCc3ccccn3)c12`, for which the Potency result was “inactive”. Regarding `O=C(c1ccc(C(F)(F)F)cc1)N1CCC(c2nc(-c3ccc(S(=O)(=O)N4CCCC4)cc3)no2)CC1`, the Potency is 18.4 µM (active). For `CCOC(=O)N1CCN(C(c2ccnc3ccccc23)c2nnnn2-c2c(C)cccc2C)CC1` (stereo not given), the Potency result is “inactive”.

(Values after PubChem BioAssay AID686978 (National Center for Advancing Translational Sciences (NCATS), 2013).)
